This is part of a sample that, as a whole, favours compounds with a hit. Of some 79,000 tested, about 15% had one in any assay. Unmarked numbers belong to inactive results. Calls of active or inactive are those of the source. Rule as the data show it: active = growth inhibition above about 70%; inactive = the rest.

Drawing on PubChem BioAssay (NCI), this text covers growth inhibition for ten compounds.

Experiment [1] in a line: NCI Yeast Anticancer Drug Screen. Data for the rad50 strain (AID 155).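 Also: 0% = growth of vehicle-only cultures of the same strain.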 The conditions noted are these: S. cerevisiae rad50 strain growth inhibition, hits give high values. The gist of the method: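 Growth of the mutant yeast was measured after compound exposure and referenced to vehicle-treated cultures.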
Experiment [2] in a line: NCI Yeast Anticancer Drug Screen. Data for the mec2-1 strain (AID 157). The conditions noted are these: S. cerevisiae mec2-1 strain, hits give high values. The method, boiled down:
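Using mec2-1 yeast: add compound, measure growth, express inhibition versus vehicle-treated cultures.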

Experiment [3] in a line: NCI Yeast Anticancer Drug Screen. Data for the sgs1 mgt1 strain (AID 161).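 Also: 0% = growth of cultures given vehicle only.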 Conditions: S. cerevisiae sgs1 mgt1 strain, hits give high values. The method, boiled down:
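This yeast growth screen uses a strain with defined DNA-repair lesions; compound-treated growth is compared with vehicle-treated growth.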

A short description of experiment [4]: NCI Yeast Anticancer Drug Screen. Data for the cln2 rad14 strain (AID 165).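 Also: 0% = growth equal to vehicle treated cultures.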 The conditions noted are these: S. cerevisiae cln2 rad14 strain, hits give high values. The method, boiled down: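 Yeast strain cln2 rad14, bearing defects in cell cycle control and DNA repair, serves as the test system; values reflect growth inhibition compared with vehicle.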
The nature of experiment [5]: NCI Yeast Anticancer Drug Screen. Data for the bub3 strain (AID 167). Conditions: S. cerevisiae bub3 mutant strain, hits give high values. The method, boiled down: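 Whole-cell yeast assay. The mutant strain was incubated with compounds, and growth inhibition was determined by comparison with vehicle-treated cells.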
A short description of experiment [6]: NCI Yeast Anticancer Drug Screen. Data for the mlh1 rad18 strain (AID 175). Conditions: S. cerevisiae mlh1 rad18 strain growth inhibition, hits give high values. The method, boiled down: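 Steps: expose repair-defective yeast to compound; measure growth; express inhibition against vehicle-treated controls.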
The mark [7] stands for this setting: at 5.0 µM (retest, dose inferred, filed as 0.5).
Setting [8] is: at 50.0 µM (retest, dose inferred, filed as 5.0).

Turning to `CCCN(CCC)CC(O)c1ccc2ccc3ccc(Cl)cc3c2c1` (stereo not given), the growth inhibition in experiment [1] (setting [7]) is 20%; in experiment [1] (setting [8]), 98% (active); in experiment [1] (at 50.0 µM), 99.8% (active); in experiment [2] (setting [7]), 18%; in experiment [2] (setting [8]), 98% (active); in experiment [2] (at 50.0 µM), 99.8% (active). The growth inhibition was 39% in experiment [3] (setting [7]); 99% (active) in experiment [3] (setting [8]); 99.8% (active) in experiment [3] (at 50.0 µM); 29% in experiment [4] (setting [7]); 98% (active) in experiment [4] (setting [8]); 99.6% (active) in experiment [4] (at 50.0 µM). For the same compound, the growth inhibition was 38% in experiment [5] (setting [7]); 98% (active) in experiment [5] (setting [8]); 99.5% (active) in experiment [5] (at 50.0 µM); 27% in experiment [6] (setting [7]); 99% (active) in experiment [6] (setting [8]); 99.8% (active) in experiment [6] (at 50.0 µM).

`CCC(=O)/C(=C\c1ccccc1)C(=O)C(C)CN(C)C` (stereo not given): the growth inhibition in experiment [1] (setting [7]) is 9%; in experiment [1] (setting [8]) it was 23%; in experiment [1] (at 50.0 µM), 7%; in experiment [2] (setting [7]), 13%; in experiment [2] (setting [8]), 16%; in experiment [2] (at 50.0 µM) it was 17.6%. In addition, the growth inhibition in experiment [3] (setting [7]) was 12%; in experiment [3] (setting [8]), 16%; in experiment [3] (at 50.0 µM), 26.6%; in experiment [4] (setting [7]) it was 20%; in experiment [4] (setting [8]), 25%; in experiment [4] (at 50.0 µM), 25.8%. For the same compound, the growth inhibition is 10% in experiment [5] (setting [7]); 15% in experiment [5] (setting [8]); 33.8% in experiment [5] (at 50.0 µM); 16% in experiment [6] (setting [7]); 24% in experiment [6] (setting [8]); 51.8% in experiment [6] (at 50.0 µM).

On to `C=CC1(c2ccc(OC)cc2)OCCCO1`, for which the growth inhibition in experiment [1] (setting [7]) was -11%; in experiment [1] (setting [8]), 99% (active); in experiment [1] (at 50.0 µM), 89.7% (active); in experiment [2] (setting [7]) it was -13%; in experiment [2] (setting [8]), 99% (active); in experiment [2] (at 50.0 µM), 92.4% (active). The growth inhibition in experiment [3] (setting [7]) was -16%; in experiment [3] (setting [8]), 99% (active); in experiment [3] (at 50.0 µM), 87.5% (active); in experiment [4] (setting [7]), 27%; in experiment [4] (setting [8]), 99% (active); in experiment [4] (at 50.0 µM), 88.7% (active). Further, the growth inhibition was -27% in experiment [5] (setting [7]); 100% (active) in experiment [5] (setting [8]); 90.8% (active) in experiment [5] (at 50.0 µM); -16% in experiment [6] (setting [7]); 97% (active) in experiment [6] (setting [8]); 89% (active) in experiment [6] (at 50.0 µM).

Regarding `CCn1c2ccccc2c2ccc(C3C(C(=O)OC)=C(C)NC(C)=C3C(=O)OC)cc21`, the growth inhibition in experiment [1] (setting [7]) was -3%; in experiment [1] (setting [8]), 8%; in experiment [1] (at 50.0 µM) it was 79.4% (active); in experiment [2] (setting [7]), -14%; in experiment [2] (setting [8]) it was 14%; in experiment [2] (at 50.0 µM), 76% (active). In addition, the growth inhibition is -2% in experiment [3] (setting [7]); 9% in experiment [3] (setting [8]); 80.8% (active) in experiment [3] (at 50.0 µM); -14% in experiment [4] (setting [7]); 26% in experiment [4] (setting [8]); 83.2% (active) in experiment [4] (at 50.0 µM). The growth inhibition is -6% in experiment [5] (setting [7]); 15% in experiment [5] (setting [8]); 85% (active) in experiment [5] (at 50.0 µM); 1% in experiment [6] (setting [7]); 8% in experiment [6] (setting [8]); 85% (active) in experiment [6] (at 50.0 µM).

For `S=C1NCCNC(=S)SS1`, the growth inhibition in experiment [1] (setting [7]) was 40%; in experiment [1] (setting [8]), 97% (active); in experiment [1] (at 50.0 µM) it was 93% (active); in experiment [2] (setting [7]), 8%; in experiment [2] (setting [8]), 99% (active); in experiment [2] (at 50.0 µM), 77.6% (active). Besides, the growth inhibition in experiment [3] (setting [7]) was 15%; in experiment [3] (setting [8]), 97% (active); in experiment [3] (at 50.0 µM), 48.5%; in experiment [4] (setting [7]), 7%; in experiment [4] (setting [8]) it was 98% (active); in experiment [4] (at 50.0 µM), 20.2%. Moreover, the growth inhibition is 10% in experiment [5] (setting [7]); 99% (active) in experiment [5] (setting [8]); 98.8% (active) in experiment [5] (at 50.0 µM); 14% in experiment [6] (setting [7]); 99% (active) in experiment [6] (setting [8]); 44.5% in experiment [6] (at 50.0 µM).

As for `CC(C)n1nnc2ccccc2c1=Nc1ccccc1`, the growth inhibition is 1% in experiment [1] (setting [7]); 85% (active) in experiment [1] (setting [8]); 96.1% (active) in experiment [1] (at 50.0 µM); -6% in experiment [2] (setting [7]); 95% (active) in experiment [2] (setting [8]); 97% (active) in experiment [2] (at 50.0 µM). Besides, the growth inhibition is -2% in experiment [3] (setting [7]); 89% (active) in experiment [3] (setting [8]); 96.2% (active) in experiment [3] (at 50.0 µM); 6% in experiment [4] (setting [7]); 16% in experiment [4] (setting [8]); 91.3% (active) in experiment [4] (at 50.0 µM). Moreover, the growth inhibition in experiment [5] (setting [7]) was 0%; in experiment [5] (setting [8]) it was 63%; in experiment [5] (at 50.0 µM) it was 95.5% (active); in experiment [6] (setting [7]), 16%; in experiment [6] (setting [8]), 90% (active); in experiment [6] (at 50.0 µM), 96.5% (active).

For `O=C(O)c1c(Cl)c(Cl)c(Cl)c(Cl)c1-c1c2ccc(=O)cc-2oc2cc(O)ccc12`, the growth inhibition is 54% in experiment [1] (setting [7]); 97% (active) in experiment [1] (setting [8]); 86.7% (active) in experiment [1] (at 50.0 µM); 45% in experiment [2] (setting [7]); 99% (active) in experiment [2] (setting [8]); 92% (active) in experiment [2] (at 50.0 µM). Moreover, the growth inhibition is 61% in experiment [3] (setting [7]); 99% (active) in experiment [3] (setting [8]); 90.5% (active) in experiment [3] (at 50.0 µM); 57% in experiment [4] (setting [7]); 98% (active) in experiment [4] (setting [8]); 91.2% (active) in experiment [4] (at 50.0 µM). Also, the growth inhibition in experiment [5] (setting [7]) was 57%; in experiment [5] (setting [8]), 99% (active); in experiment [5] (at 50.0 µM), 90.1% (active); in experiment [6] (setting [7]) it was 67%; in experiment [6] (setting [8]), 98% (active); in experiment [6] (at 50.0 µM), 86.2% (active).

With `CCCCCCCCN(CCCCCCCC)C(=O)C(C)O` (stereo not given), the growth inhibition is 14% in experiment [1] (setting [7]); 98% (active) in experiment [1] (setting [8]); 98.7% (active) in experiment [1] (at 50.0 µM); -2% in experiment [2] (setting [7]); 98% (active) in experiment [2] (setting [8]); 89.2% (active) in experiment [2] (at 50.0 µM). The growth inhibition in experiment [3] (setting [7]) is 20%; in experiment [3] (setting [8]), 99% (active); in experiment [3] (at 50.0 µM), 97.7% (active); in experiment [4] (setting [7]) it was 9%; in experiment [4] (setting [8]), 97% (active); in experiment [4] (at 50.0 µM), 81.7% (active). Besides, the growth inhibition in experiment [5] (setting [7]) is 6%; in experiment [5] (setting [8]) it was 99% (active); in experiment [5] (at 50.0 µM), 97.5% (active); in experiment [6] (setting [7]), 27%; in experiment [6] (setting [8]) it was 98% (active); in experiment [6] (at 50.0 µM) it was 94% (active).

As to `NS(=O)(=O)c1ccc(NC(=S)/N=C/c2c(O)c3ccccc3[nH]c2=O)cc1`, the growth inhibition in experiment [1] (setting [7]) is 20%; in experiment [1] (setting [8]), 55%; in experiment [1] (at 50.0 µM) it was 22.4%; in experiment [2] (setting [7]), 17%; in experiment [2] (setting [8]), 26%; in experiment [2] (at 50.0 µM), -0.65%. Also, the growth inhibition in experiment [3] (setting [7]) was -29%; in experiment [3] (setting [8]), 0%; in experiment [3] (at 50.0 µM) it was 25.4%; in experiment [4] (setting [7]) it was 3%; in experiment [4] (setting [8]), 7%; in experiment [4] (at 50.0 µM), -4.25%. In addition, the growth inhibition in experiment [5] (setting [7]) is -10%; in experiment [5] (setting [8]), -8%; in experiment [5] (at 50.0 µM), -11.8%; in experiment [6] (setting [7]) it was 21%; in experiment [6] (setting [8]) it was 30%; in experiment [6] (at 50.0 µM), 27.4%.

In the case of `O=c1[nH]c2ccc([N+](=O)[O-])cc2c2ccc(Cl)cc12`, the growth inhibition was 3% in experiment [1] (setting [7]); 9% in experiment [1] (setting [8]); 77.2% (active) in experiment [1] (at 50.0 µM); -5% in experiment [2] (setting [7]); 25% in experiment [2] (setting [8]); 51.8% in experiment [2] (at 50.0 µM). The growth inhibition in experiment [3] (setting [7]) was -11%; in experiment [3] (setting [8]) it was 16%; in experiment [3] (at 50.0 µM) it was 61.8%; in experiment [4] (setting [7]), 1%; in experiment [4] (setting [8]), 3%; in experiment [4] (at 50.0 µM), -0.3%. The growth inhibition in experiment [5] (setting [7]) is 0%; in experiment [5] (setting [8]), 2%; in experiment [5] (at 50.0 µM) it was 7.4%; in experiment [6] (setting [7]), 11%; in experiment [6] (setting [8]), 40%; in experiment [6] (at 50.0 µM), 71.7% (active).
